The full data set covers some 7,900 targets. This sample favours those with a hit. About 0.6% of all pairs of compound and target were hits.
Tests used:
Test in all cases: log2 fold change, soluble protein after heating vs DMSO (PISA); higher = thermal stabilisation; K562 cells, 10 uM, 30 min; active = over 0.2 and 3.5 SD of the protein, either way, in both replicates (recomputed)
[1] = compound: CC1=C(C=C(C=C1)NC(=O)C2=CC(=CC=C2)C(C)(C)C#N)NC3=CC4=C(C=C3)N=CN(C4=O)C
Method in brief: (§1)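 Aliquots of K562 cells (2×10^6 cells/mL) treated with 10 μM compound for 30 min were heated for 3 min over 48°C-58°C. After pooling and extraction in PBS with 0.5% NP-40 at 4°C, soluble protein from a 21,000xg, 90 min spin was quantified by TMTpro 16plex LC-MS/MS with channel sums equalised. Thermal stability is expressed against control samples, from duplicates, as a log2 fold change.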

[2] = compound: CC1=CC=C(C=C1)SC2=C3C=C(SC3=CN=C2)C(=O)N
Method in brief: as §1

[3] = compound: CC1=NC(=CC=C1)C2=C(N=C(N2)C(C)(C)C)C3=CC4=NC=CN=C4C=C3
Method in brief: as §1

Nexturastat A = compound: CCCCN(Cc1ccc(C(=O)NO)cc1)C(=O)Nc1ccccc1 [Nexturastat A]
Method in brief: as §1

vemurafenib = compound: CCCS(=O)(=O)Nc1ccc(F)c(C(=O)c2c[nH]c3ncc(-c4ccc(Cl)cc4)cc23)c1F [vemurafenib]
Method in brief: as §1

[4] = compound: CCCS(=O)(=O)Nc1ccc(F)c(C(=O)c2c[nH]c3ncc(Cl)cc23)c1F
Method in brief: as §1

[5] = compound: CCCc1cc(C)[nH]c(=O)c1CNC(=O)c1cc(-c2ccnc(N3CCN(C)CC3)c2)cc2c1cnn2C(C)C
Method in brief: as §1

givinostat = compound: CCN(CC)Cc1ccc2cc(COC(=O)Nc3ccc(C(=O)NO)cc3)ccc2c1 [givinostat]
Method in brief: as §1

barasertib = compound: CCN(CCCOc1ccc2c(Nc3cc(CC(=O)Nc4cccc(F)c4)[nH]n3)ncnc2c1)CCOP(=O)(O)O [barasertib]
Method in brief: as §1

[6] = compound: CC[C@@H]1C(=O)N(C)c2cnc(Nc3ccc(C(=O)NC4CCN(C)CC4)cc3OC)nc2N1C1CCCC1
Method in brief: as §1

volasertib = compound: CC[C@@H]1C(=O)N(C)c2cnc(Nc3ccc(C(=O)N[C@H]4CC[C@H](N5CCN(CC6CC6)CC5)CC4)cc3OC)nc2N1C(C)C [volasertib]
Method in brief: as §1

[7] = compound: CC[C@H](C)N1C=C(C2=C(C=C(C=C21)C3=CN=C(C=C3)N4CCNCC4)C(=O)NCC5=C(C=C(NC5=O)C)C)C
Method in brief: as §1

epoxomicin = compound: CC[C@H](C)[C@@H](C(=O)N[C@@H]([C@@H](C)O)C(=O)N[C@@H](CC(C)C)C(=O)[C@]1(CO1)C)NC(=O)[C@H]([C@@H](C)CC)N(C)C(=O)C [epoxomicin]
Method in brief: as §1

[8] = compound: CCn1c(C(=O)N(C2CC2)C2CC2)cc2c3c(ncn3C)c(Nc3cc(C)n(C)n3)nc21
Method in brief: as §1

[9] = compound: CCn1cc(-c2ccnc3[nH]c(-c4cccc(CN(C)C)c4)cc23)c(-c2ccc(NC(=O)N(C)C)cc2)n1
Method in brief: as §1

[10] = compound: CN(C)CC(=O)Nc1ccc2[nH]c(=O)c3ccccc3c2c1
Method in brief: as §1

rosiglitazone = compound: CN(CCOC1=CC=C(C=C1)C[C@H]2C(=O)NC(=O)S2)C3=CC=CC=N3 (racemic) [rosiglitazone]
Method in brief: as §1

[11] = compound: CN1C2=C(C3=C1C(=O)N(N=C3)CC4=CC(=CC=C4)N)SC(=C2)S(=O)C
Method in brief: as §1

[12] = compound: CN1CCC(CNc2ccc3ncc(-c4cccc(OC(F)(F)F)c4)n3n2)CC1
Method in brief: as §1

[13] = compound: CC1=C(C=C(C=C1)NC(=O)C2=CC(=CC=C2)N(C)C)NC(=O)C3=CC=C(C=C3)O
Method in brief: as §1

Measured: log2 fold change

RNF2 (UniProt Q99496)
active: [7] -0.307
inactive: [1] 0.155 | [2] 0.051 | [3] 0.022 | Nexturastat A 0.024 | vemurafenib -0.066 | [4] 0.061 | [5] 0.07 | givinostat -0.04 | barasertib -0.002 | [6] -0.045 | volasertib -0.169 | epoxomicin 0.168 | [8] 0.1 | [9] 0.012 | [10] 0.007 | rosiglitazone 0.036 | [11] 0.063 | [12] -0.03

SDC3 (UniProt O75056)
inactive: [1] 0.091 | Nexturastat A 0.016 | vemurafenib 0.073 | [6] 0.223 | [7] 0.067 | epoxomicin 0.005 | [9] -0.401 | [10] 0.006 | [11] -0.017 | [12] 0.632

SAFB2 (UniProt K7EQU4)
inactive: [3] 0.057 | Nexturastat A 0.111 | barasertib 0.295 | [7] -0.095 | epoxomicin -0.11 | rosiglitazone -0.269

SLC12A5 (UniProt Q9H2X9)
inactive: [1] 0.074 | [2] 0.108 | [3] 0.198 | Nexturastat A 0.001 | vemurafenib -0.105 | [4] 0.081 | [5] -0.018 | givinostat 0.016 | barasertib -0.004 | [6] -0.007 | volasertib -0.033 | epoxomicin -0.162 | [8] 0.002 | [10] -0.013 | rosiglitazone -0.022 | [11] 0.316

ROMO1 (UniProt P60602)
Chain of UniProt P60602 (P60602 whole entry, looked up): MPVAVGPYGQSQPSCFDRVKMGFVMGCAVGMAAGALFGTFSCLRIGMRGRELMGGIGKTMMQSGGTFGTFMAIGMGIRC
inactive: [1] 0.087 | [13] -0.011 | [2] 0.005 | Nexturastat A -0.066 | [4] -0.017 | [5] -0.082 | givinostat -0.027 | barasertib -0.036 | [6] 0.033 | volasertib 0.01 | [7] -0.06 | epoxomicin -0.178 | [8] 0.024 | [9] -0.023 | rosiglitazone -0.023 | [11] 0.125 | [12] 0.049

RPS3 (UniProt E9PJN9)
inactive: [13] 0.125 | [6] 0.098 | [9] -0.125 | [11] 0.088 | [12] 0.089

SCYL3 isoform 2 (UniProt Q8IZE3)
Chain of UniProt Q8IZE3 (Q8IZE3 whole entry, looked up): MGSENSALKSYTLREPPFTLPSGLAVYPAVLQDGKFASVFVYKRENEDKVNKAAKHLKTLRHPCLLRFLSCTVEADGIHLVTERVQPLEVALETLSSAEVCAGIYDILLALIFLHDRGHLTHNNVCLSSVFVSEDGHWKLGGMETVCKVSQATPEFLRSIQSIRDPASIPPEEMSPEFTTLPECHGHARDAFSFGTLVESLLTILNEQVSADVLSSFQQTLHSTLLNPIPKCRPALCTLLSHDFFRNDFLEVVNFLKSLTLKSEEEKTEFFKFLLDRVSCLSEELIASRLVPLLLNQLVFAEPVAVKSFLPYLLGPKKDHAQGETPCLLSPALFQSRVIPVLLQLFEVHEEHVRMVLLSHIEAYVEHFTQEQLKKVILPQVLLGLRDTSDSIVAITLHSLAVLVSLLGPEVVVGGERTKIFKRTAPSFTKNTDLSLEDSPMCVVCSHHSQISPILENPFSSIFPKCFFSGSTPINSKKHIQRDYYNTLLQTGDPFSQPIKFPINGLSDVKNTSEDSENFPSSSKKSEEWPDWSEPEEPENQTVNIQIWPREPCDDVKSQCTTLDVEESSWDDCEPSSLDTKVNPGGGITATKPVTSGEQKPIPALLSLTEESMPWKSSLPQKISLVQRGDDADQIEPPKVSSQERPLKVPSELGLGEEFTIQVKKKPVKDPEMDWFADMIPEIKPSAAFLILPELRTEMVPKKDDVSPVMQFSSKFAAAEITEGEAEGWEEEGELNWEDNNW
active: volasertib -0.327
inactive: [13] -0.061 | [2] -0.002 | [3] 0.005 | Nexturastat A 0.004 | vemurafenib 0.008 | [4] 0.022 | [5] -0.01 | givinostat 0.012 | barasertib -0.012 | [6] -0.114 | [7] 0.047 | epoxomicin 0.058 | [8] 0.034 | [9] -0.101 | [10] -0.021 | rosiglitazone -0.012 | [11] -0.05 | [12] -0.015

SDCBP isoform 2 (UniProt O00560)
inactive: [1] 0.06 | [13] -0.058 | [2] 0.004 | Nexturastat A 0.149 | [4] 0.076 | [5] -0.048 | givinostat -0.008 | barasertib 0.046 | [6] -0.015 | volasertib -0.221 | [7] -0.021 | epoxomicin 0.056 | [8] -0.068 | [9] -0.234 | rosiglitazone 0.105 | [11] -0.196 | [12] -0.208

SHROOM2 (UniProt Q13796)
active: Nexturastat A 0.763
inactive: [1] -0.104 | [2] 0.011 | [3] -0.206 | vemurafenib -0.078 | [4] -0.179 | [5] -0.207 | givinostat 0.238 | barasertib 0.071 | [6] 0.027 | volasertib 0.068 | [7] -0.243 | epoxomicin -0.136 | [8] -0.203 | [9] -0.072 | [10] -0.021 | rosiglitazone 0.058 | [11] -0.103 | [12] -0.094

SLC1A3 (UniProt P43003)
inactive: [13] -0.047 | [2] 0.043 | Nexturastat A -0.099 | vemurafenib -0.043 | [4] -0.095 | [5] -0.127 | givinostat -0.1 | barasertib -0.01 | [6] -0.065 | volasertib 0.003 | [7] 0.018 | epoxomicin 0.087 | [8] 0.037 | [9] -0.101 | [10] -0.048 | rosiglitazone -0.021 | [11] -0.286 | [12] 0.254

RNF26 (UniProt Q9BY78)
Chain of UniProt Q9BY78 (Q9BY78 whole entry, looked up): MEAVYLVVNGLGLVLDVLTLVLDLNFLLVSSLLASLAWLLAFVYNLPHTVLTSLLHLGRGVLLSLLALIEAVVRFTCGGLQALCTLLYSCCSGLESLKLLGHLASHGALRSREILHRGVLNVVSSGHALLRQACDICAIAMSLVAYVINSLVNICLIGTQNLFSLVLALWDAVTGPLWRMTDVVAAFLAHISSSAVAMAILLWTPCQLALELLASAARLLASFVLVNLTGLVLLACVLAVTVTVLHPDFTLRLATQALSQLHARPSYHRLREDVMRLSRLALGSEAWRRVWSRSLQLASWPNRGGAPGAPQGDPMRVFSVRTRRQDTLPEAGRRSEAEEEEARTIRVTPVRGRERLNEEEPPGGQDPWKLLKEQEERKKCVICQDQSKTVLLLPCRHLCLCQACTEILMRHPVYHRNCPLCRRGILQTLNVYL
inactive: [13] 0.012 | vemurafenib 0.281 | barasertib 0.124 | [9] 0.077 | [10] 0.017 | rosiglitazone -0.131
active: [12] -1.04

SH3PXD2B (UniProt A1X283)
active: givinostat -0.548 | [6] -2.01 | [12] -1.2
inactive: [1] -0.029 | Nexturastat A -0.052 | vemurafenib -0.145 | [5] 0.187 | barasertib 0.043 | [7] -0.068 | epoxomicin 0.048 | [8] 0.014 | [9] 0.097 | [10] -0.019 | rosiglitazone -0.008

RNF220 isoform 3 (UniProt Q5VTB9)
Chain of UniProt Q5VTB9 (Q5VTB9 whole entry, looked up): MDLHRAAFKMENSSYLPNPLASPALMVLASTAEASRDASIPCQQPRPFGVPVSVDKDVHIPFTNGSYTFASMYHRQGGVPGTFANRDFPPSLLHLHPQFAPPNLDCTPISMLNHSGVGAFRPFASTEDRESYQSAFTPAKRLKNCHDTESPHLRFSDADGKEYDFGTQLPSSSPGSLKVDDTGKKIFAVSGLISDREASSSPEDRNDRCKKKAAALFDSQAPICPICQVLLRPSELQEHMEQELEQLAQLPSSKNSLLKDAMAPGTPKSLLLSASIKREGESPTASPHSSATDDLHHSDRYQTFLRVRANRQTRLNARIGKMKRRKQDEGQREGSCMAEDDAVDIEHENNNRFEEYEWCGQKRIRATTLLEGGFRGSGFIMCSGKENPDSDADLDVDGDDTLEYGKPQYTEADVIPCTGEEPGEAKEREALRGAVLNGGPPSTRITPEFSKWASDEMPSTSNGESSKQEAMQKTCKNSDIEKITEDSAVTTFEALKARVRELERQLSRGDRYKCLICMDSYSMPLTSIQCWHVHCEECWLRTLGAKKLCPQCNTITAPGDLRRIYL
inactive: [2] 0.385 | [4] 0.201 | givinostat -0.059 | volasertib -0.31 | [8] -0.001

RPS6KA5 (UniProt O75582)
Chain of UniProt O75582 (O75582 whole entry, looked up): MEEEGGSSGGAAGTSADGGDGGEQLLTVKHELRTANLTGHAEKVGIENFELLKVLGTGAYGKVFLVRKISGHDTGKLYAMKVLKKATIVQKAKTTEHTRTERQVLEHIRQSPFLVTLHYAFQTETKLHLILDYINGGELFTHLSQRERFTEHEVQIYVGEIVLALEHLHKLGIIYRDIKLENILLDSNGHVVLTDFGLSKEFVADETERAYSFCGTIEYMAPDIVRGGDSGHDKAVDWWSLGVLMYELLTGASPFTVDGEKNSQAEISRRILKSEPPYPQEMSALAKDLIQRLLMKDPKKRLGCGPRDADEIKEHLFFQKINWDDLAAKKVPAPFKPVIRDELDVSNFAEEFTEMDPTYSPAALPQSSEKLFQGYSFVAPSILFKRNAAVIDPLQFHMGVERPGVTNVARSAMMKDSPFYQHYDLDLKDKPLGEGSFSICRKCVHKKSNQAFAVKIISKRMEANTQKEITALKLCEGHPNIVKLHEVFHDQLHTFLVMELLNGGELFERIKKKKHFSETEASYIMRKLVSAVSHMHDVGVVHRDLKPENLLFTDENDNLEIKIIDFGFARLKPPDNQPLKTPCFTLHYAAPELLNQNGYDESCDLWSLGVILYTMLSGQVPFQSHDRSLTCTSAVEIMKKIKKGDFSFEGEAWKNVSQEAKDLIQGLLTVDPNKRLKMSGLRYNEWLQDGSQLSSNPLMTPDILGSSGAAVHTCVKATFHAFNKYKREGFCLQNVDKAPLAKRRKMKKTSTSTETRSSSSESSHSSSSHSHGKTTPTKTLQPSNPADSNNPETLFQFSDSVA
inactive: [13] -0.039 | [2] 0.029 | [3] -0.017 | Nexturastat A 0.013 | [4] 0.121 | [5] 0.237 | givinostat 0.025 | [6] 0.024 | volasertib -0.529 | epoxomicin 0.048 | [8] -0.127

RAPGEF4 (UniProt Q8WZA2)
inactive: [1] -0.046 | [3] -0.235 | Nexturastat A 0.245 | vemurafenib -0.267 | [5] -0.203 | givinostat 0.248 | barasertib 0.041 | [6] -0.13 | epoxomicin -0.038 | [8] -0.136 | [10] -0.011 | rosiglitazone 0.065 | [11] -0.036

RNF41 (UniProt Q9H4P4)
Chain of UniProt Q9H4P4 (Q9H4P4 whole entry, looked up): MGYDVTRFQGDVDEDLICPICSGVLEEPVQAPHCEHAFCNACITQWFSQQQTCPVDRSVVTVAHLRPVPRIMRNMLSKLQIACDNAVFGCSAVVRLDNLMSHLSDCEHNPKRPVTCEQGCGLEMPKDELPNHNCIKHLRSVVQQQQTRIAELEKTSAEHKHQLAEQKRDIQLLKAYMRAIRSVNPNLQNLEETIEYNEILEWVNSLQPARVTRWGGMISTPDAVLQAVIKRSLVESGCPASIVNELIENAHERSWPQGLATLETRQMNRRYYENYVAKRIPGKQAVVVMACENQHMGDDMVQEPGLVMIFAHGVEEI
inactive: barasertib -0.15 | [6] 0.044 | rosiglitazone -0.073

S100A10 (UniProt P60903)
inactive: [1] 0.128 | [2] 0.181 | [4] -0.086 | barasertib 0.113 | [6] 0.284 | volasertib -0.048 | [7] 0.145 | [9] -0.056 | rosiglitazone -0.094 | [12] -0.026

SEPTIN5 (UniProt G3XAH0)
active: Nexturastat A -0.255
inactive: [1] -0.002 | [13] -0.046 | [2] 0.04 | vemurafenib 0.058 | [4] 0.023 | [5] -0.009 | givinostat 0.014 | barasertib 0.002 | volasertib 0.097 | [7] 0.074 | epoxomicin 0.049 | [8] -0.021 | [9] 0.211 | [10] 0.011 | rosiglitazone 0.056 | [11] -0.079 | [12] 0.075

RAB3D (UniProt O95716)
Chain of UniProt O95716 (O95716 whole entry, looked up): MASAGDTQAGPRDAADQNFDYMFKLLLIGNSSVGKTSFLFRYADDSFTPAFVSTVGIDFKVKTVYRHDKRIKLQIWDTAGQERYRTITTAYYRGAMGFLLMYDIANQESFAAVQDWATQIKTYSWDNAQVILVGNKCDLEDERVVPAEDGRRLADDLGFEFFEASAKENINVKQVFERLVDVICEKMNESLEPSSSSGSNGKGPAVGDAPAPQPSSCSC
inactive: [13] 0.074 | [2] 0.036 | vemurafenib -0.113 | [4] 0.094 | [5] 0.032 | givinostat -0.08 | barasertib 0.034 | [6] 0.039 | volasertib 0.025 | [7] 0.097 | [8] 0.067 | [9] 0.041 | [10] -0.098 | rosiglitazone -0.013 | [11] 0.103 | [12] 0.129

SCLT1 (UniProt Q96NL6)
Chain of UniProt Q96NL6 (Q96NL6 whole entry, looked up): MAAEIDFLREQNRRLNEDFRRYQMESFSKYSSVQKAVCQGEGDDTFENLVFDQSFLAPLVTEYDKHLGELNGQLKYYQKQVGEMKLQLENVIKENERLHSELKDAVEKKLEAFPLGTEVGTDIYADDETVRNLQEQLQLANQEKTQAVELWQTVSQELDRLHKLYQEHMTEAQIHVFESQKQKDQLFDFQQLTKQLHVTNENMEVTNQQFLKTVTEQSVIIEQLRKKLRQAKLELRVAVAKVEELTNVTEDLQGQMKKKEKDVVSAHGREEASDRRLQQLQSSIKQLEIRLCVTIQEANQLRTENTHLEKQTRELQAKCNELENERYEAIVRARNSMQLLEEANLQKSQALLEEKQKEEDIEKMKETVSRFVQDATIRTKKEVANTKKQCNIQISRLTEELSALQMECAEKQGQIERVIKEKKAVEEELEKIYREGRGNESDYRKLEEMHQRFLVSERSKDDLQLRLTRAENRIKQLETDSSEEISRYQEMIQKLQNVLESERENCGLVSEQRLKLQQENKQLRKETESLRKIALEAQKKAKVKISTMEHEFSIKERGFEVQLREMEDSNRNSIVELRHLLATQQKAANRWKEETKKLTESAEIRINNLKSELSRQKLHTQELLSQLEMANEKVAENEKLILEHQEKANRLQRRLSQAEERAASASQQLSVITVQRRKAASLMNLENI
inactive: [1] -0.057 | [3] -0.161 | vemurafenib 0.045 | [5] 0.01 | barasertib 0.049 | [7] -0.066 | [9] -0.116 | [10] -0.013 | rosiglitazone 0.01 | [11] -0.089 | [12] -0.029

RPS3A (UniProt D6R9B6)
inactive: [1] -0.199 | [11] 0.247

SAP30 (UniProt O75446)
inactive: [1] -0.292 | [2] -0.078 | [3] -0.164 | Nexturastat A 0.025 | vemurafenib 0.04 | [4] -0.157 | [5] 0.037 | givinostat 0.019 | volasertib 0.042 | [7] -0.039 | epoxomicin -0.109 | [8] 0.115 | [9] -0.051 | [10] 0.013 | [11] 0.175 | [12] 0.064

RBM6 (UniProt P78332)
Chain of UniProt P78332 (P78332 whole entry, looked up): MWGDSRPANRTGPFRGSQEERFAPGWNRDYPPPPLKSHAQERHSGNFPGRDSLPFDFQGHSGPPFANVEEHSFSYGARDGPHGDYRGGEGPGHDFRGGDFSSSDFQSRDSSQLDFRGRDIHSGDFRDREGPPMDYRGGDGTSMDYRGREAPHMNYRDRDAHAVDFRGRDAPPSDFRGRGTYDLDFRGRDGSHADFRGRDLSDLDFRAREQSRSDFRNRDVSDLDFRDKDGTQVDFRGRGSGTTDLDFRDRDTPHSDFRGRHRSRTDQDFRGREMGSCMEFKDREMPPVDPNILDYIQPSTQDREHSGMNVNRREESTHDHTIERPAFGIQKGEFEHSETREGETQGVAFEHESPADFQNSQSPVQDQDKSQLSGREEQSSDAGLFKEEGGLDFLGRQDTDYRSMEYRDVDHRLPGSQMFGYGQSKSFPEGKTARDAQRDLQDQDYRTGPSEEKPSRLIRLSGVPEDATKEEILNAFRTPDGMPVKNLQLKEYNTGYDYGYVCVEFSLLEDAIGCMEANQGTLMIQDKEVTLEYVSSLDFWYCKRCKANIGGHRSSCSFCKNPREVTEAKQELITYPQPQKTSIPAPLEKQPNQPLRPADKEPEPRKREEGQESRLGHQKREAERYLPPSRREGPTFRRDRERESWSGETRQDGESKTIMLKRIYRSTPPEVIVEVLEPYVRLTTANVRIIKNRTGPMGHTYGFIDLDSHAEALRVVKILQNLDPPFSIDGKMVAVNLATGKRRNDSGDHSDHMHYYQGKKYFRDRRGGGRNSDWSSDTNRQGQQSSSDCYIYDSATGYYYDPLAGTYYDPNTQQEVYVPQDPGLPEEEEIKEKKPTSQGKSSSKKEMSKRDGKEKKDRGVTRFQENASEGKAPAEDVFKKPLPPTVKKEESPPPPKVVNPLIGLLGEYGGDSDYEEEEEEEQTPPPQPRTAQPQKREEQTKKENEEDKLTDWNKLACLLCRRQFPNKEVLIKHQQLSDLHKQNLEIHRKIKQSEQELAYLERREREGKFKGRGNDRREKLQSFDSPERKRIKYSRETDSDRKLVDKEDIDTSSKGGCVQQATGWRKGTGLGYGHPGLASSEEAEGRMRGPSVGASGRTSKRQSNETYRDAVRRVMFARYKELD
inactive: [1] -0.009 | [2] -0.056 | [3] 0.092 | [4] 0.031 | [5] -0.079 | volasertib -0.148 | [7] 0.094 | [9] 0.148 | [11] 0.109 | [12] 0.175

RALGPS2 (UniProt Q86X27)
inactive: [3] -0.234 | vemurafenib 0.023 | [5] -0.128 | givinostat -0.147 | barasertib -0.116 | [6] 0.139 | epoxomicin -0.247 | [8] 0.145 | [9] -0.203 | [10] -0.059 | rosiglitazone -0.082 | [11] 0.137 | [12] 0.082
active: Nexturastat A 1.06

SF3B5 (UniProt Q9BWJ5)
active: epoxomicin 0.426
inactive: [1] 0.003 | [2] 0.072 | [3] 0.111 | Nexturastat A 0.042 | vemurafenib -0.055 | [4] -0.027 | [5] -0.009 | givinostat 0.129 | barasertib -0.12 | [6] 0.089 | volasertib -0.14 | [7] -0.057 | [8] 0.042 | [9] 0.035 | [10] 0.006 | rosiglitazone -0.044 | [11] 0.082 | [12] 0.035

— the supplement of paper PMC10849652
